Test results from PubChem BioAssay AID1159580 (chemical genetic matrix, 2015).
Out of some 5,500 compounds screened, about 2,000 (36%) were called active. Inconclusive results (about 18%) are left out. This is one part of the list. Unmarked numbers belong to inactive results. Rule as the data show it: active = normalized growth mostly below about 0.91 (no sharp cut-off); inconclusive = no clear call, values can overlap the other calls; inactive = mostly above about 0.92.

Test: chemical genetic growth profiling, strain panel (AID 1159580);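 also: tested at 20 µM; growth read once vehicle control cultures reached saturation at 30 °C; 1 = growth at the plate median or of vehicle wells; lower values mean less growth of the strain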
Settings: S. cerevisiae deletion strains, growth OD
[1] = locus YAL021C, strain ccr4, hits give low values
[2] = locus YAL026C, strain drs2, hits give low values
[3] = locus YAL030W, strain snc1, hits give low values
[4] = locus YBL061C, strain skt5, hits give low values
[5] = locus YBR009C, strain hhf1, hits give low values
[6] = locus YBR023C, strain chs3, hits give low values
[7] = locus YBR171W, strain sec66, hits give low values
[8] = locus YBR231C, strain swc5, hits give low values
[9] = locus YBR279W, strain paf1, hits give low values
[10] = locus YCL011C, strain gbp2, hits give low values
[11] = locus YCL016C, strain dcc1, hits give low values
[12] = locus YCL061C, strain MRC1, hits give low values
[13] = locus YCL069W, strain vba3, hits give low values
[14] = locus YCR088W, strain abp1, hits give low values
[15] = locus YDL005C, strain med2, hits give low values
[16] = locus YDL040C, strain nat1, hits give low values
[17] = locus YDR001C, strain nth1, hits give low values
[18] = locus YDR069C, strain doa4, hits give low values
[19] = locus YDR137W, strain rgp1, hits give low values
[20] = locus YDR159W, strain sac3, hits give low values
[21] = locus YDR297W, strain sur2, hits give low values
[22] = locus YDR334W, strain swr1, hits give low values
[23] = locus YDR335W, strain msn5, hits give low values
[24] = locus YDR392W, strain spt3, hits give low values
[25] = locus YEL003W, strain gim4, hits give low values
[26] = locus YEL037C, strain rad23, hits give low values
[27] = locus YEL061C, strain CIN8 (second series), hits give low values
[28] = locus YER015W, strain faa2, hits give low values
[29] = locus YER016W, strain bim1, hits give low values
[30] = locus YER111C, strain swi4, hits give low values
[31] = locus YER155C, strain BEM2 (second series), hits give low values
[32] = locus YFR010W, strain ubp6, hits give low values
[33] = locus YGL167C, strain pmr1, hits give low values
[34] = locus YGL173C, strain kem1, hits give low values
[35] = locus YGL227W, strain vid30, hits give low values
[36] = locus YGL240W, strain doc1, hits give low values
[37] = locus YGL253W, strain hxk2, hits give low values
[38] = locus YHR013C, strain ard1, hits give low values
[39] = locus YHR027C, strain rpn1, hits give low values
[40] = locus YHR030C, strain SLT2, hits give low values
[41] = locus YHR079C, strain IRE1, hits give low values
[42] = locus YHR142W, strain chs7, hits give low values
[43] = locus YJL092W, strain hpr5, hits give low values
[44] = locus YJL095W, strain BCK1 (second series), hits give low values
[45] = locus YJL095W, strain BCK1, hits give low values
[46] = locus YJL115W, strain asf1, hits give low values
[47] = locus YJL129C, strain trk1, hits give low values
[48] = locus YJL154C, strain vps35, hits give low values
[49] = locus YJL164C, strain tpk1, hits give low values
[50] = locus YJL166W, strain qcr8, hits give low values
[51] = locus YJL187C, strain SWE1, hits give low values
[52] = locus YJR066W, strain TOR1, hits give low values
[53] = locus YKL160W, strain elf1, hits give low values
[54] = locus YKR026C, strain gcn3, hits give low values
[55] = locus YKR091W, strain srl3, hits give low values
[56] = locus YLL001W, strain dnm1, hits give low values
[57] = locus YLL026W, hits give low values
[58] = locus YLL041C, strain sdh2, hits give low values
[59] = locus YLR027C, strain aat2, hits give low values
[60] = locus YLR113W, strain HOG1, hits give low values
[61] = locus YLR221C, strain rsa3, hits give low values
[62] = locus YLR258W, strain gsy2, hits give low values
[63] = locus YLR262C, strain YPT6 (second series), hits give low values
[64] = locus YLR320W, strain mms22, hits give low values
[65] = locus YLR342W, strain FKS1, hits give low values
[66] = locus YLR357W, strain rsc2, hits give low values
[67] = locus YLR370C, strain arc18, hits give low values
[68] = locus YLR384C, strain iki3, hits give low values
[69] = locus YML120C, strain ndi1, hits give low values
[70] = locus YMR058W, strain fet3, hits give low values
[71] = locus YMR125W, strain sto1, hits give low values
[72] = locus YMR129W, hits give low values
[73] = locus YMR205C, strain PFK2, hits give low values
[74] = locus YMR231W, strain pep5, hits give low values
[75] = locus YNL071W, strain lat1, hits give low values
[76] = locus YNL183C, strain NPR1, hits give low values
[77] = locus YNL209W, strain ssb2, hits give low values
[78] = locus YNL248C, strain rpa49, hits give low values
[79] = locus YNL322C, strain KRE1 (second series), hits give low values
[80] = locus YNR049C, strain mso1, hits give low values
[81] = locus YOR001W, strain rrp6, hits give low values
[82] = locus YOR070C, strain gyp1, hits give low values
[83] = locus YOR080W, strain dia2, hits give low values
[84] = locus YOR083W, strain WHI5, hits give low values
[85] = locus YOR106W, strain vam3, hits give low values
[86] = locus YOR231W, strain MKK1, hits give low values
[87] = locus YOR265W, strain rbl2, hits give low values
[88] = locus YOR270C, strain vph1, hits give low values
[89] = locus YOR290C, strain snf2, hits give low values
[90] = locus YPL051W, strain arl3, hits give low values
[91] = locus YPL078C, strain atp4, hits give low values
[92] = locus YPL106C, strain sse1, hits give low values
[93] = locus YPL240C, strain hsp82, hits give low values
[94] = locus YPL256C, strain CLN2, hits give low values

Structure (SMILES): O=C1CC2(CCCC2)CC(=O)N1CCCCN1CCN(c2ncccn2)CC1
- normalized growth [1]: 0.985
- normalized growth [2]: 1.03
- normalized growth [3]: 0.998
- normalized growth (locus YAL040C, strain CLN3, hits give low values): 0.987
- normalized growth [4]: 0.995
- normalized growth [5]: 0.989
- normalized growth [6]: 0.996
- normalized growth [7]: 1.01
- normalized growth [8]: 0.993
- normalized growth [9]: 0.999
- normalized growth [10]: 1
- normalized growth [11]: 1
- normalized growth [12]: 0.998
- normalized growth [13]: 1
- normalized growth [14]: 1.01
- normalized growth [15]: 0.993
- normalized growth [16]: 0.996
- normalized growth [17]: 1.02
- normalized growth [18]: 0.978
- normalized growth [19]: 0.984
- normalized growth [20]: 0.985
- normalized growth (locus YDR195W, strain ref2): 0.974
- normalized growth [21]: 1
- normalized growth [22]: 1.01
- normalized growth [23]: 1
- normalized growth [24]: 0.801
- normalized growth [25]: 1.01
- normalized growth [26]: 1.01
- normalized growth [27]: 1.01
- normalized growth (locus YER002W, strain NOP16, hits give low values): 1.01
- normalized growth [28]: 0.998
- normalized growth [29]: 0.996
- normalized growth [30]: 1
- normalized growth [31]: 1
- normalized growth [32]: 1.02
- normalized growth [33]: 0.991
- normalized growth [34]: 1
- normalized growth [35]: 1
- normalized growth [36]: 0.978
- normalized growth [37]: 1.01
- normalized growth [38]: 0.929
- normalized growth [39]: 1
- normalized growth [40]: 1.06
- normalized growth [41]: 1
- normalized growth [42]: 1.02
- normalized growth [43]: 1.04
- normalized growth [44]: 0.995
- normalized growth [45]: 1
- normalized growth [46]: 0.998
- normalized growth [47]: 1.02
- normalized growth [48]: 1
- normalized growth [49]: 0.986
- normalized growth [50]: 0.987
- normalized growth [51]: 0.996
- normalized growth [52]: 0.959
- normalized growth (locus YJR075W, strain HOC1, hits give low values): 0.978
- normalized growth [53]: 0.986
- normalized growth [54]: 1.01
- normalized growth [55]: 0.995
- normalized growth [56]: 0.983
- normalized growth [57]: 0.987
- normalized growth [58]: 0.999
- normalized growth [59]: 0.999
- normalized growth [60]: 1.04
- normalized growth [61]: 0.995
- normalized growth [62]: 0.977
- normalized growth [63]: 0.958
- normalized growth [64]: 0.974
- normalized growth [65]: 1
- normalized growth [66]: 1.02
- normalized growth [67]: 1.01
- normalized growth [68]: 0.978
- normalized growth [69]: 1
- normalized growth [70]: 1
- normalized growth [71]: 0.998
- normalized growth [72]: 1.02
- normalized growth [73]: 0.994
- normalized growth [74]: 0.992
- normalized growth [75]: 0.999
- normalized growth (locus YNL128W, strain TEP1, hits give low values): 0.979
- normalized growth (locus YNL153C, strain GIM3, hits give low values): 0.996
- normalized growth (locus YNL175C, strain NOP13, hits give low values): 1.01
- normalized growth [76]: 0.96
- normalized growth (locus YNL197C, strain WHI3, hits give low values): 0.96
- normalized growth [77]: 0.986
- normalized growth (locus YNL224C, strain SQS1, hits give low values): 0.996
- normalized growth [78]: 1
- normalized growth [79]: 0.99
- normalized growth [80]: 1.01
- normalized growth [81]: 0.988
- normalized growth [82]: 0.999
- normalized growth [83]: 0.987
- normalized growth (locus YOR083W, strain WHI5 (second series), hits give low values): 1.01
- normalized growth [84]: 1.02
- normalized growth [85]: 0.997
- normalized growth [86]: 1.01
- normalized growth [87]: 1
- normalized growth [88]: 1.03
- normalized growth [89]: 0.934
- normalized growth [90]: 0.992
- normalized growth [91]: 1
- normalized growth [92]: 0.999
- normalized growth [93]: 1.01
- normalized growth (locus YPL241C, strain CIN2, hits give low values): 1
- normalized growth [94]: 0.999

Structure (SMILES): O=C(CCCN1CCN(c2ccccn2)CC1)c1ccc(F)cc1
- normalized growth [1]: 0.848 (active)
- normalized growth [2]: 0.0899 (active)
- normalized growth [3]: 0.989
- normalized growth [4]: 0.968
- normalized growth [5]: 0.964
- normalized growth [6]: 0.969
- normalized growth [7]: 0.954
- normalized growth [8]: 0.855 (active)
- normalized growth [9]: 0.93 (active)
- normalized growth [10]: 0.971
- normalized growth [11]: 0.95
- normalized growth [12]: 0.993
- normalized growth [13]: 0.977
- normalized growth [14]: 0.992
- normalized growth [15]: 0.984
- normalized growth [16]: 0.984
- normalized growth [17]: 0.983
- normalized growth [18]: 0.858 (active)
- normalized growth [19]: 1
- normalized growth [20]: 0.996
- normalized growth (locus YDR195W, strain ref2): 1.23 [resistant] (active)
- normalized growth [21]: 0.972
- normalized growth [22]: 0.968
- normalized growth [23]: 0.948
- normalized growth [24]: 0.606 (active)
- normalized growth [25]: 0.933
- normalized growth [26]: 0.971
- normalized growth [27]: 0.976
- normalized growth [28]: 0.977
- normalized growth [29]: 0.981
- normalized growth [30]: 0.947
- normalized growth [31]: 0.436 (active)
- normalized growth [32]: 0.868 (active)
- normalized growth [33]: 0.94
- normalized growth [34]: 0.927
- normalized growth [35]: 0.999
- normalized growth [36]: 0.966
- normalized growth [37]: 0.946
- normalized growth [38]: 0.746 (active)
- normalized growth [39]: 0.974
- normalized growth [40]: 1.04
- normalized growth [41]: 1.04
- normalized growth [42]: 0.87 (active)
- normalized growth [43]: 0.984
- normalized growth [44]: 0.968
- normalized growth [45]: 0.982
- normalized growth [46]: 0.973
- normalized growth [47]: 0.811 (active)
- normalized growth [48]: 0.993
- normalized growth [49]: 0.932
- normalized growth [50]: 0.949
- normalized growth [51]: 0.967
- normalized growth [52]: 0.972
- normalized growth [53]: 0.9 (active)
- normalized growth [54]: 0.988
- normalized growth [55]: 0.99
- normalized growth [56]: 0.975
- normalized growth [57]: 0.987
- normalized growth [58]: 0.984
- normalized growth [59]: 0.975
- normalized growth [60]: 1.01
- normalized growth [61]: 0.976
- normalized growth [62]: 0.987
- normalized growth [63]: 0.821 (active)
- normalized growth [64]: 0.57 (active)
- normalized growth [65]: 0.981
- normalized growth [66]: 1.12
- normalized growth [67]: 0.95
- normalized growth [68]: 0.943
- normalized growth [69]: 0.961
- normalized growth [70]: 0.943
- normalized growth [71]: 0.981
- normalized growth [72]: 0.986
- normalized growth [73]: 0.894
- normalized growth [74]: 0.973
- normalized growth [75]: 0.781 (active)
- normalized growth [76]: 0.977
- normalized growth [77]: 0.962
- normalized growth [78]: 0.876 (active)
- normalized growth [79]: 1.02
- normalized growth [80]: 0.986
- normalized growth [81]: 0.789 (active)
- normalized growth [82]: 0.392 (active)
- normalized growth [83]: 0.998
- normalized growth [84]: 0.948
- normalized growth [85]: 0.905
- normalized growth [86]: 1.04
- normalized growth [87]: 0.969
- normalized growth [88]: 0.541 (active)
- normalized growth [89]: 0.894
- normalized growth [90]: 0.905 (active)
- normalized growth [91]: 0.915
- normalized growth [92]: 1.1
- normalized growth [93]: 0.985
- normalized growth [94]: 1.1
